Rows were chosen to be rich in hits. Some 18% of all compounds tested hit in one or more screens of this group.
TDP1 cell noCPT: qHTS for Inhibitors of human tyrosyl-DNA phosphodiesterase 1 (TDP1): qHTS in cells in absence of CPT; DT40 Tdp1-/- hTDP1 cells, no CPT, ATP luminescence, 48 h; Potency, µM (highest dose often 46.2 µM), without a hit: top-dose activity change, negative = growth inhibition, actives largely listed as inhibitors; actives 15% (n = 420,000); AID 686978, 2013; also: potency is read from the fitted curve at half-maximal effect; nearly all actives have a fitted effect of over 55% in size
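Growth of hTDP1-complemented DT40 Tdp1-knockout cells is measured by ATP luminescence after at least 48 hr compound exposure at 37 °C, with DMSO substituting for the 20 nM CPT used in the parallel screen.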
IL-1B inflam inh: inflammasome signaling inhibition, IL-1 beta readout; THP-1 LPS/ATP IL-1B secretion, AlphaLISA, 16 h; active compounds read low; activity change, % at 57.5 µM; actives 4.7% (n = 360,000); in the data active = activity change below about -50%; inconclusive = mostly about -30% to -49%
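THP-1 cells pretreated 1 hr with compounds (up to 57.5 uM final), then stimulated with LPS (250 ng/mL final) plus ATP (1.25 mM final); secreted IL-1B measured by AlphaLISA after 16 hr, decreased signal indicating inhibition.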
CtBP-E1A inh: blocks the CtBP interaction with E1A. AlphaScreen GST-E1A/His-CtBP binding, 1536-well; active compounds read low. activity change, % (no concentration beside the values). actives 0.49% (n = 340,000); in the data active = activity change below about -65%; inconclusive = mostly about -30% to -63%
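Steps: dispense buffer (Tris pH 8.0, NaCl 300 mM, TCEP 1 mM, BSA, Tween 20); add 5X protein mix (GST-E1A, His-CtBP, 125 nM each); pin 23 nL compound; 2 h at 37 °C, dark; add 5X beads (50 ug/mL); 1 h; read.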
Six1-Eya2 blk: Six1/Eya2 interaction inhibition; Q15475+O00167; AlphaScreen GST-Six1/His-Eya2 binding, biochemical; active compounds read low; activity change, % (test concentration not listed); actives 0.56% (n = 360,000); in the data active = activity change below about -65%; inconclusive = mostly about -30% to -63%
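Compounds are tested against tagged Six1 and Eya2 proteins bridged by glutathione donor and nickel acceptor beads; after a one-hour incubation at 37 °C without light, AlphaScreen emission is recorded.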
TDP1 cell CPT: growth inhibition of DT40 Tdp1-/-;hTDP1 cells with camptothecin (screen for TDP1 inhibitors); chicken DT40 Tdp1-/-;hTDP1 cells + 20 nM CPT, ATP luminescence, 48 h; Potency, µM (doses to about 46.2 µM), for the others: at the highest dose activity change, negative = growth inhibition, hits mostly inhibitors; actives 12% (n = 420,000); also: potency is read from the fitted curve at half-maximal effect; nearly all actives have a fitted effect of over 55% in size
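Chicken DT40 Tdp1-/- cells stably complemented with human TDP1 were seeded at 400 cells/well in medium containing 20 nM camptothecin, exposed to pin-transferred compounds, and grown at 37 °C for at least 48 hr. Viability was read as ATP luminescence.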
TDP1 inh: TDP1 (human) enzyme inhibition; Q9NUW8; recombinant TDP1, AlphaScreen DNA substrate cleavage; Potency, µM (series often up to 130 µM), for the others: at the top dose activity change, negative = inhibition, most hits filed as inhibitors; actives 0.28% (n = 350,000); also: potency is read from the fitted curve at half-maximal effect; nearly all actives have a fitted effect of over 40% in size
Target sequence (Q9NUW8 whole entry, looked up): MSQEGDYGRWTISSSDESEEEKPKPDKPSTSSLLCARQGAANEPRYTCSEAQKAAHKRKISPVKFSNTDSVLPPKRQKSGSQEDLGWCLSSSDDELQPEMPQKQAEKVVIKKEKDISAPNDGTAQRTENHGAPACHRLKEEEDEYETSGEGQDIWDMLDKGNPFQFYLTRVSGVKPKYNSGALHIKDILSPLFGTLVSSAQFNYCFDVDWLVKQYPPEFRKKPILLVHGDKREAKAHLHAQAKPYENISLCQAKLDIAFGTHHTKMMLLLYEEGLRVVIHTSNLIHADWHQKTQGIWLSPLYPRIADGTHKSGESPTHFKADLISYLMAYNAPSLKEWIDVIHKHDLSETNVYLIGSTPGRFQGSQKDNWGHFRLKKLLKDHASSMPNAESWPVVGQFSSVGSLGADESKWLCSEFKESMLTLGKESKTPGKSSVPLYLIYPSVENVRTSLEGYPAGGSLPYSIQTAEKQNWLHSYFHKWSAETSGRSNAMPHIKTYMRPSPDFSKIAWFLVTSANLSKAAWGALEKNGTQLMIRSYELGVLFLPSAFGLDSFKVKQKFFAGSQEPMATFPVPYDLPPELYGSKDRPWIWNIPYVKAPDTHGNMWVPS
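Enzyme-compound mixtures sat 15 min at room temperature, followed by a 5 min reaction with 15 nM final substrate and 10 min with AlphaScreen beads. Recombinant human Tdp1 was used at 1 nM final.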
* marks the source's active call; other numbers are inactive results; u = inconclusive; x = not tested or not shown; [ ] = dose if it differs, or a comment. Unless noted, calls follow the shape of the dose curve; as a rule, active = well fitted curve in the direction sought with a large enough effect; inconclusive = small, poorly fitted or top-dose-only effect, or another doubt; inactive = no such curve, though single readings can be large; an effect the other way counts as inactive or inconclusive. % is scaled to controls: 0 for no effect and ±100 for the full control effect.

SMILES	TDP1 cell noCPT	IL-1B inflam inh	CtBP-E1A inh	Six1-Eya2 blk	TDP1 cell CPT	TDP1 inh
COc1cc(/C=C2\CC/C(=C\c3cc(OC)c(OC)c(OC)c3)C2=O)cc(OC)c1OC	10µM*	-60*	-10	6	u	6%
CN(CCO)C(=O)c1cn(C2CCN(Cc3ccc(C(F)(F)F)cc3)CC2)nn1	-14%	x	x	x	-14%	x
O=C(COc1ccc2ccccc2c1Br)Nc1ccncc1	7.3µM*	-1	6	-2	10µM*	-2%
COc1ccc2cc1Oc1ccc(cc1)C[C@H]1c3c(cc(OC)c4c3Oc3c(ccc5c3[C@H](C2)N(C)CC5)O4)CCN1C	5.2µM*	-17	-4	-5	5.8µM*	10%
O=C1NCCCCC1NS(=O)(=O)c1cccc2ccccc12 (stereo not drawn)	0%	-3	7	4	-3%	x
CS(=O)(=O)N1CCc2cc(C(=O)N3CCN(c4ccc(F)cc4)CC3)ccc21	21µM*	-12	x	-2	u	3%
COc1ccc2oc(C(=O)OCC(=O)NC3CCCCC3)c(C)c2c1	-6%	-3	0	2	-7%	-3%[0.505 µM]
CN1CCCC1CCNS(=O)(=O)c1ccc(Br)cc1 (stereo not drawn)	9.2µM*	7	0	4	u	2%
O=C(NCC1CC1)C1(C(F)(F)F)CC(CCc2ccccc2)CCCO1 (stereo not drawn)	21µM*	-2	31	29	21µM*	-3%
COc1ccc(CNS(=O)(=O)c2ccc(-c3cc(C(F)(F)F)on3)s2)cc1OC	5.2µM*	x	x	x	9.2µM*	3%
O=C(NCC1CC1)c1ccc2c(c1)S(=O)(=O)c1cc(Cl)ccc1C2=O	u	u	-9	-12	u	4%
Cc1nc2ccccn2c1C(=O)N/N=C/c1ccccc1Cl	-2%	20	7	-2	4%	x
CSc1nnc(-c2cc(-c3ccc(C)cc3)nc3ccccc23)o1	u	-2	5	5	-10%	1%
Cc1nn(-c2ccccc2)c(C)c1NC(=O)COc1ccc([N+](=O)[O-])cc1	15µM*	-17	-1	-8	u	x
O=C(Nc1ccc2nc3n(c(=O)c2c1)CCCCC3)C(=O)N1CCN(c2ccccc2)CC1	u	10	-6	-13	-19%	x
CCOC(=O)C/C(N)=N/N(C)c1ncc(C(F)(F)F)cc1Cl	u	4	x	0	-13%	7%
COc1cccc(N2CCN(C(=O)CN3C(=O)NC(C)(c4ccc5ccccc5c4)C3=O)CC2)c1 (stereo not drawn)	16µM*	-14	-10	-16	13µM*	x
COc1cc2c(C(=O)N(C)c3cc(Cl)ccc3OC)cn(CC(C)C)c(=O)c2cc1OC	8.2µM*	x	x	x	9.2µM*	0%
CCCNC1(C(N)=O)CCN(Cc2ccccc2)CC1	2%	-10	-19	11	8%	x
COc1ccc(-c2c(C)cc3oc(=O)cc(-c4ccccc4)c3c2C)cc1	u	10	1	-2	23µM*	0%[56.1 µM]
COC(=O)C[C@H]1N(S(=O)(=O)c2ccc(C)cc2)C(C(C)C)CC1(C(=O)OC)C(=O)OC (stereo partly drawn)	u	-20	0	1	u	x
CCOC(=O)c1ccc(N2C(=O)c3n[nH]c(-c4ccco4)c3C2c2ccc(OCC)cc2)cc1 (stereo not drawn)	16µM*	x	x	x	u	9%
Cc1cc(C(=O)Nc2ccccc2-c2nc(CNC(=O)c3cscn3)c(C)o2)c(C)o1	-19%	x	x	x	0%[9.04 µM]	x
O=C(CCN1c2ccccc2Sc2ccccc21)Oc1ccccc1	-7%	-9	3	15	-8%	3%
CN(C)CCCNc1oc(-c2ccccc2Cl)nc1S(=O)(=O)c1ccccc1	u	-27	-16	-10	u	4%
SMILES	TDP1 cell noCPT	IL-1B inflam inh	CtBP-E1A inh	Six1-Eya2 blk	TDP1 cell CPT	TDP1 inh
COc1ccccc1C(=O)NC(=O)COC(=O)c1ncc(Cl)c(Cl)c1Cl	-5%	10	0	0	u	x
CCN(c1nc(N)c(C(=O)N=C(N)N)nc1Cl)C(C)C	7.3µM*	-3	u	-21	21µM*	12%[56.1 µM]
O=C(NCCc1c[nH]c2ccccc12)C(=O)NCC1OCCCN1S(=O)(=O)c1cccs1 (stereo not drawn)	u	19	-1	-5	-23%	-3%
CCOC(=O)C(=O)Nc1nnc(SCc2ccc(F)cc2)s1	22%	0	0	8	-18%	0%
COc1ccc(-c2csc(NC(=O)C3CCN(c4ncnc5sc(C)c(C)c45)CC3)n2)cc1OC	2.6µM*	64	-19	-14	2.9µM*	-8%
COc1cccc(/C=N/NC(=O)CNC(=O)c2ccc3c(c2)OCCO3)c1O	u	48	u	-88*	16µM*	0%
Nc1nc(=S)ss1	7.3µM*	-98*	-3	4	16µM*	x
Cc1ccc(S(=O)(=O)N(CC(=O)O)Cc2ccco2)cc1	0%	3	3	-4	8%	22µM*
CC(C)c1ccc(NC(=O)C(c2ccccc2)N(Cc2ccco2)C(=O)CC2NC(=O)NC2=O)cc1 (stereo not drawn)	-7%	-56*	-2	-3	6%	7%
Cc1cc(CSC(=N)N)c(CSC(=N)N)cc1C	23µM*	-7	8	1	u	1%
Cc1cccc2cc(C(c3nnnn3Cc3ccccc3)N3CCCc4ccccc43)c(=O)[nH]c12 (stereo not drawn)	16µM*	46	-8	-2	13µM*	6%
Cc1c(OC(C(=O)O)c2ccccc2)ccc2c(-c3ccccc3)cc(=O)oc12 (stereo not drawn)	-16%	10	-11	-14	-6%	x
COc1cccc(CN2C(=O)c3ccccc3C2C(=O)NCC2CCCO2)c1 (stereo not drawn)	-17%	-3	-2	7	-4%	3%
O=C(CSc1cn(CC(=O)N2CCCC2)c2ccccc12)Nc1cc(C(F)(F)F)ccc1Cl	u	x	x	x	18µM*	3%
Cc1ccc2oc(C(=O)N(Cc3ccncc3)CC3CCCO3)c(C)c2c1 (stereo not drawn)	u	2	2	4	u	5%
COC(=O)[C@]12CCCCC=C1N(Cc1ccc3c(c1)OCO3)C(=O)[C@H](CC(=O)N1CCCC1)C2	u	6	-3	-2	u	x
